mHTT CaM bind: mHTT-calmodulin interaction abrogation. 190,000 compounds, 3.6% hits. AlphaScreen His-mHTT/GST-CaM binding, luminescence. P42858. inhibition, % at 15 µM;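 further: 0% = both proteins with DMSO and 100% = one protein alone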
Pf apPOL inh: Pf-apPOL DNA polymerase inhibition; 210,000 compounds, 0.25% hits; inhibition, % at 10 µM; Recombinant Pf-apPOL, molecular beacon fluorescence, 1.5 h
* marks the source's active call; other numbers are inactive results; i = inactive; . = not tested or not shown; ! = not confirmed by another sample. Compounds with a hit are over-represented: about 3.6% of the library has one in this group of screens. No stated cut-off is given here; in the data, active means inhibition above about 50%; inactive means the rest.

SMILES	mHTT CaM bind	Pf apPOL inh
CCn1cc2c3c(cccc31)CN(C(=O)Nc1ccc(OC)cc1OC)CC2	27	-3
CCOC(=O)CNC(=O)N1CC2CCCN2c2ccccc21 (stereo not given)	16	-3
Cc1ccsc1/C=C1\SC(c2ccccc2)=NC1=O	41	-2
COc1ccc(-c2nc3ccc(C)cn3c2NC(=O)C2CCCC2)cc1	51*	-3
c1ccc(CNCc2cnc[nH]2)cc1	94*	-8
Cc1[nH]c2ccccc2c1C(C[N+](=O)[O-])c1ccc2c(c1)OCO2 (stereo not given)	75*	4
COc1ccc(OC)c(C2C3=C(CC(C)(C)CC3=O)Nc3ccc4ncccc4c32)c1 (stereo not given)	52*	-5
Cc1[nH]nc2c1C(c1cc(Br)c(C)s1)C(C#N)=C(N)O2 (stereo not given)	4	1
CCCCS(=O)(=O)N1CCC(n2c(-c3ccc(OC)cc3)nc3cccnc32)C1 (stereo not given)	28	1
CN(CC(=O)NC1CCCC1)S(=O)(=O)c1ccc2[nH]c3c(c2c1)CCCC3	18	-6
CC(=O)N1CCc2ccccc2C1C(=O)N1CCN(c2ccc(F)cc2)CC1 (stereo not given)	13	-2
CS(=O)(=O)N1CCCC(c2nnc(Cc3ccccc3)s2)C1 (stereo not given)	2	-8
O=C(c1ccc(OCC2CCN(C(=O)c3ccc(Cl)cc3)CC2)cc1)N1CCCC1	24	3
O=C(O)c1ccc(NC2=CC(=NS(=O)(=O)c3ccccc3)c3ccccc3C2=O)cc1	62*	7
COc1cc(C2C=C(c3cccc(Br)c3)Nc3ncnn32)cc(OC)c1OC (stereo not given)	100*	-9
COc1ccc(-c2nnc(N3CCC(C(=O)NCc4cc(F)cc(F)c4)CC3)o2)cc1	10	0
Cc1[nH]nc(SCC(=O)Nc2ccc(F)cc2F)c1[N+](=O)[O-]	-1	3
COc1ccccc1NCc1ccc([N+](=O)[O-])s1	31	11
CCOc1cc(/C=C2/C(=O)N(c3ccc(C)c(C)c3)N=C2C)cc(I)c1O	72*	-16
c1nc(N2CCNCC2)c2sc3nc(N4CCOCC4)c4c(c3c2n1)CCCC4	14	-10
c1ccc(N2CCN(c3ccccc3)C2c2cccnc2)cc1	58*	-3
COc1ccc(-c2nnc(Nc3ccc(CC(N)=O)cc3)c3ccccc23)cc1	26	-18
Cc1ccc(Cl)cc1NC(=O)Cn1[nH]c2c(cnc3ccc(F)cc32)c1=O	21	-2
O=C(NC1CC(O)C(CO)C1)c1ccc(Cl)cc1Cl (stereo not given)	-4	-8
Cc1cccc2nnc(N3CCCC(C(=O)NCc4ccc(F)cc4)C3)n12 (stereo not given)	10	-5
SMILES	mHTT CaM bind	Pf apPOL inh
Cc1cc2c(=O)n(CC(=O)Nc3cccc(C(F)(F)F)c3)cnc2s1	-11	-1
O=C(/C=C/c1cn(-c2ccccc2)nc1-c1cccnc1)c1cccs1	52*	0
O=C(NC(Nc1ccccc1)C(Cl)(Cl)Cl)c1ccc(F)cc1 (stereo not given)	-9	-4
CSc1ccccc1C(=O)N1CCC(n2cnc3cc(C(F)(F)F)ccc32)CC1	82*	-15
COc1cccc2c1Oc1[nH]c(-c3ccc(OC)c(OC)c3OC)nc(=S)c1C2	8	0
CC1CN(C(=O)CC2CCCC2)CC1c1nc(-c2ccccc2)no1 (stereo not given)	-13	2
NC(=O)c1cccc2c1NC(C(=O)O)C1CC=CC21 (stereo not given)	71*	1
COC(=O)c1ccc(NC(=O)C(=O)NC(C)Cc2ccco2)cc1 (stereo not given)	-7	-7
CC(=O)Nc1nc2cc3sc(NC(C)=O)nc3cc2s1	-6	53*!
Cn1nc(C(=O)NCc2ccc3c(c2)OCO3)c2c1CCN(C(=O)c1ccco1)C2	-4	-8
CCCn1c(=O)c(N2CCN(C(=O)c3cccc(C)c3)CC2)nc2ccccc21	-11	-2
O=C(c1cc(F)cc(F)c1)N1CCCC(c2ccnc(-c3cccc(F)c3)n2)C1 (stereo not given)	-6	-2
COc1ccc(C=C2SC(=S)N(CCC(=O)O)C2=O)c(OC)c1	8	-6
Cc1ccn2c(NC(=O)C(C)Cl)c(-c3cccc(F)c3)nc2c1 (stereo not given)	69*	22
Cc1ccc2oc(-c3ccccc3Cl)nc2c1	-78	3
O=C(c1ccc(C#CC2(O)CCCCC2)cc1)N1CCN(c2ccc(F)cc2)CC1	52*	-14
CC(=O)NC(c1ccc(C(C)C)cc1)c1cc(Cl)c2cccnc2c1O (stereo not given)	100*	12
CC(C)CC1C(=O)N(Cc2cn(Cc3ccco3)nn2)CCS(=O)(=O)N1Cc1ccc(-c2ccncc2)cc1 (stereo not given)	33	-5
Cc1cccc(N2CCN(C(=O)c3cn4c(n3)CCCC4)CC2)c1C	54*	0
Cn1nc(C(=O)NCc2ccc(F)cc2)c2c1CCN(C(=O)C1CCCC1)C2	77*	-2
COc1ccc(CN2CCC(C(=O)NCC(C)C)CC2)cc1	-2	8
COc1ccc(-c2ccccc2)cc1NCc1cc(OC)c(O)c([N+](=O)[O-])c1	66*	3
O=C(NCc1ccc(F)cc1)N1CCC2(CC1)Nc1cc(F)ccc1-n1cccc12	59*	2
CCN1c2cc(C)ccc2-n2cccc2C12CCN(C(=O)Nc1ccccc1)CC2	52*	-6
N#Cc1c2c(c(NCCN3CCOCC3)n3c1nc1ccccc13)CCCC2	-4	-1
SMILES	mHTT CaM bind	Pf apPOL inh
N#C/C(=C\c1cccc(Br)c1)c1nc2ccccc2[nH]1	3	-2
COc1ccc(N2C(c3cc(OC)cc(OC)c3)=Cc3ccccc3C2CC(C)=O)cc1 (stereo not given)	-28	-3
COc1ccc(-c2csc(=Nc3ccccc3)n2CCCN(C)C)cc1	45	2
COc1ccc([N+](=O)[O-])cc1NC(=O)c1c(Br)cnn1C	-6	-4
CCc1nc(N2CCCC2=O)sc1C(=O)N1CCN(c2cccc(C)c2C)CC1	64*	-1
Cc1ccc2ccccc2c1C[N+](C)(C)CC#Cc1ccccc1	77*	.
O=C(O)c1nccnc1C(=O)Nc1ccc(NC(=O)c2nccnc2C(=O)O)cc1	3	0
Cc1ccccc1-c1nc(C2CCN(C(=O)c3ccc(F)c(Cl)c3)CC2)no1	94*	2
CC(COc1ccc(C(C)C)cc1)NC(=O)C12CC3CC(CC(C3)C1)C2 (stereo not given)	-9	-13
CCNc1cc(N2CCC(CCC(=O)N3CCN(C4CCN(C)CC4)CC3)CC2)ncn1	7	1
CCc1ccc(S(=O)(=O)n2cnc3cc(C)c(C)cc32)cc1	-29	-2
Cn1nc(C(=O)N2CCc3nc4cc(-c5ccccc5)[nH]n4c(=O)c3C2)c2ccccc21	50	19
Brc1cccc(C2C=C(c3cccs3)Nc3ncnn32)c1 (stereo not given)	13	65*
O=C(Cc1nc(-c2ccccn2)n[nH]1)Nc1ccccc1F	94*	-6
Cc1ccc(Cl)cc1NC(=O)C1CC(=O)N(c2cccc([N+](=O)[O-])c2)C1 (stereo not given)	54*	-10
O=C(NCc1ccc2c(c1)OCO2)c1csc2c1CCCC2	-9	-7
O=C(NC(Nc1ccc([N+](=O)[O-])cc1)C(Cl)(Cl)Cl)c1ccccc1 (stereo not given)	44	-8
Cn1nc(COCc2ccccc2)c2c1CCN(C(=O)COc1ccccc1)C2	-4	-12
O=C1C(c2ccccc2)=C(c2ccccc2)c2ccccc21	41	-1
COc1ccc(Cl)cc1NC(=O)N1CCC2(CC1)Nc1ccccc1-n1cccc12	32	-6
CN(C)c1ccc(NC(=O)c2ccc(Cl)cc2)cc1	-1	7
C(=N/N1CCN(c2ccccn2)CC1)/c1ccncc1	i	.

Compound activity: PubChem BioAssay, University of Kansas High Throughput Screening Laboratory
